Measured values: PubChem BioAssay (NCI)
About 79,000 compounds went through this panel and 15% of them were active in at least one assay; those are over-represented in the sample as a whole. Active and inactive are the calls of the source. No stated cut-off is given here; in the data, active means growth inhibition above about 70%; inactive means the rest.

Columns and labels:
[1] = NCI Yeast Anticancer Drug Screen. Data for the wt1 strain (AID 149);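 further: 0% = growth of vehicle-treated wt1 cultures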; settings: S. cerevisiae wt1 strain (SPY 50644) growth inhibition, stronger effect = higher value
In short: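 wt1 yeast, compound-treated; % growth inhibition vs vehicle control.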

[2] = NCI Yeast Anticancer Drug Screen. Data for the rad50EPP+ strain (AID 151);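 further: 0% = growth of vehicle-treated control cultures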; settings: S. cerevisiae rad50 mutant strain, stronger effect = higher value
In short: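 Measured: growth inhibition of rad50EPP+ yeast. Reference: vehicle-treated controls. Screen uses strains with defined genetic alterations in DNA damage repair or cell cycle control.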

[3] = NCI Yeast Anticancer Drug Screen. Data for the mgt1 strain (AID 153); settings: S. cerevisiae mgt1 mutant growth inhibition, stronger effect = higher value
In short: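 Compounds were applied to mgt1 mutant yeast, and growth was then compared against vehicle-treated control cultures to give percent inhibition.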

[4] = NCI Yeast Anticancer Drug Screen. Data for the rad50 strain (AID 155);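 further: 0% = growth of vehicle-only cultures of the same strain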; settings: S. cerevisiae rad50 strain growth inhibition, stronger effect = higher value
In short: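 Genetically altered yeast (DNA repair pathway); compound treatment; growth inhibition vs vehicle ctrl.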

[5] = NCI Yeast Anticancer Drug Screen. Data for the mec2-1 strain (AID 157); settings: S. cerevisiae mec2-1 strain, stronger effect = higher value
In short: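 Compounds were applied to mec2-1 yeast cells. Their growth was then compared with that of vehicle-treated cultures to give growth inhibition.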

[6] = NCI Yeast Anticancer Drug Screen. Data for the rad14 strain (AID 159);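 further: 0% = growth of vehicle-treated control cultures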; settings: S. cerevisiae rad14 strain growth inhibition, stronger effect = higher value
In short: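 Test compounds were applied to a repair-deficient yeast strain. Its growth was then compared with that of cultures given vehicle alone, and inhibition was expressed relative to those controls.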

[7] = NCI Yeast Anticancer Drug Screen. Data for the sgs1 mgt1 strain (AID 161);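 further: 0% = growth of cultures given vehicle only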; settings: S. cerevisiae sgs1 mgt1 strain, stronger effect = higher value
In short: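 This yeast growth screen uses a strain with defined DNA-repair lesions; compound-treated growth is compared with vehicle-treated growth.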

[8] = NCI Yeast Anticancer Drug Screen. Data for the CLN2oe strain (AID 163);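 further: 0% = growth of vehicle-only control cultures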; settings: S. cerevisiae CLN2oe strain, stronger effect = higher value
In short: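 Cells of an engineered yeast line with disturbed cell-cycle regulation are treated with compound. Inhibition of growth is then calculated relative to the vehicle-treated reference.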

[9] = NCI Yeast Anticancer Drug Screen. Data for the cln2 rad14 strain (AID 165);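 further: 0% = growth equal to vehicle treated cultures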; settings: S. cerevisiae cln2 rad14 strain, stronger effect = higher value
In short: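 Strain: cln2 rad14 yeast, altered in cell cycle control and DNA damage repair. Read-out: growth inhibition vs vehicle.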

[10] = NCI Yeast Anticancer Drug Screen. Data for the bub3 strain (AID 167); settings: S. cerevisiae bub3 mutant strain, stronger effect = higher value
In short: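 Yeast carrying a defined mutation is treated with each compound, and growth is compared with that of vehicle-exposed cells to give inhibition.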

[11] = NCI Yeast Anticancer Drug Screen. Data for the wt2 strain (AID 169);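 further: 0% = growth of vehicle-treated yeast cultures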; settings: S. cerevisiae wt2 strain growth inhibition, stronger effect = higher value
In short: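 Growth of compound-treated yeast is measured and expressed as inhibition relative to vehicle-only controls.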

[12] = NCI Yeast Anticancer Drug Screen. Data for the mlh1 strain (AID 171);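 further: 0% = growth of vehicle-treated control cultures of the same strain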; settings: S. cerevisiae mlh1 strain growth inhibition, stronger effect = higher value
In short: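 Test agents were incubated with yeast bearing a defined DNA damage repair or cell cycle control alteration; values are growth inhibition normalised to vehicle-treated cultures.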

[13] = NCI Yeast Anticancer Drug Screen. Data for the sgs1 strain (AID 173);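 further: 0% = growth of vehicle-only control cultures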; settings: S. cerevisiae sgs1 mutant, stronger effect = higher value
In short: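 Strain with an altered DNA repair or cell cycle pathway exposed to compound. Growth then measured. Value = inhibition versus vehicle control.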

[14] = NCI Yeast Anticancer Drug Screen. Data for the mlh1 rad18 strain (AID 175); settings: S. cerevisiae mlh1 rad18 strain growth inhibition, stronger effect = higher value
In short: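 A repair-deficient yeast strain is exposed to test compound, and growth is scored relative to vehicle-treated controls.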

[15] = NCI Yeast Anticancer Drug Screen. Data for the rad18 strain (AID 177); settings: S. cerevisiae rad18 mutant growth inhibition, stronger effect = higher value
In short: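 DNA-repair-defective yeast; compound treatment; growth inhibition scored against vehicle.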

[16] = at 5.0 µM (retest, dose inferred, filed as 0.5)
[17] = at 50.0 µM (retest, dose inferred, filed as 5.0)

Measured: growth inhibition

CN(C)c1ccc(/C=C/c2ccnc3ccc4ccccc4c23)cc1
active: [4]; at 100.0 µM 70% | [5]; at 33.0 µM 82% | [5]; at 100.0 µM 82% | [6]; at 33.0 µM 83% | [6]; at 100.0 µM 80% | [7]; [17] 76% | [7]; at 50.0 µM 91.4% | [10]; at 33.0 µM 83% | [10]; at 50.0 µM 70% | [10]; at 100.0 µM 79% | [13]; at 33.0 µM 77% | [14]; at 50.0 µM 72% | [15]; at 11.0 µM 75% | [15]; at 33.0 µM 84% | [15]; at 100.0 µM 75%
inactive: [1]; at 1.2 µM -6% | [1]; at 3.7 µM -9% | [1]; at 11.0 µM -6% | [1]; at 33.0 µM 34% | [1]; at 100.0 µM 48% | [2]; at 1.2 µM 2% | [2]; at 3.7 µM 8% | [2]; at 11.0 µM 15% | [2]; at 33.0 µM 4% | [2]; at 100.0 µM -14% | [3]; at 1.2 µM -3% | [3]; at 3.7 µM -2% | [3]; at 11.0 µM 45% | [3]; at 33.0 µM 69% | [3]; at 100.0 µM 58% | [4]; at 1.2 µM -7% | [4]; at 3.7 µM 3% | [4]; [16] 9% | [4]; at 11.0 µM 30% | [4]; at 33.0 µM 67% | [4]; [17] -7% | [4]; at 50.0 µM 69% | [5]; at 1.2 µM -7% | [5]; at 3.7 µM -7% | [5]; [16] -7% | [5]; at 11.0 µM 4% | [5]; [17] -18% | [5]; at 50.0 µM 27.3% | [6]; at 1.2 µM -5% | [6]; at 3.7 µM -4% | [6]; at 11.0 µM 28% | [7]; [16] -2% | [8]; at 1.2 µM -11% | [8]; at 3.7 µM -16% | [8]; at 11.0 µM -15% | [8]; at 33.0 µM 2% | [8]; at 100.0 µM 55% | [9]; [16] -14% | [9]; [17] 22% | [9]; at 50.0 µM 6.65% | [10]; at 1.2 µM -6% | [10]; at 3.7 µM -8% | [10]; [16] -4% | [10]; at 11.0 µM 6% | [10]; [17] 3% | [11]; at 1.2 µM -6% | [11]; at 3.7 µM -5% | [11]; at 11.0 µM 50% | [11]; at 33.0 µM 61% | [11]; at 100.0 µM 51% | [12]; at 1.2 µM -8% | [12]; at 3.7 µM 0% | [12]; at 11.0 µM 45% | [12]; at 33.0 µM 67% | [12]; at 100.0 µM 68% | [13]; at 1.2 µM -3% | [13]; at 3.7 µM 11% | [13]; at 11.0 µM 67% | [13]; at 100.0 µM 68% | [14]; [16] -3% | [14]; [17] 37% | [15]; at 1.2 µM 2% | [15]; at 3.7 µM 20%

Cc1nc2ccccc2c(=O)n1NC(=O)c1ccc(CS)cc1
inactive: [1]; at 1.2 µM 8% | [1]; at 3.7 µM 1% | [1]; at 11.0 µM 4% | [1]; at 33.0 µM 17% | [2]; at 1.2 µM -9% | [2]; at 3.7 µM 4% | [2]; at 11.0 µM -3% | [2]; at 33.0 µM 23% | [3]; at 1.2 µM -11% | [3]; at 3.7 µM -12% | [3]; at 11.0 µM -17% | [3]; at 33.0 µM 6% | [4]; at 1.2 µM 7% | [4]; at 3.7 µM 3% | [4]; [16] -24% | [4]; at 11.0 µM 4% | [4]; at 33.0 µM 23% | [4]; [17] 9% | [4]; at 50.0 µM 66.2% | [5]; at 1.2 µM -16% | [5]; at 3.7 µM -4% | [5]; [16] -27% | [5]; at 11.0 µM -13% | [5]; at 33.0 µM 23% | [5]; [17] 1% | [6]; at 1.2 µM -21% | [6]; at 3.7 µM -23% | [6]; at 11.0 µM -25% | [6]; at 33.0 µM 26% | [7]; [16] -14% | [7]; [17] 3% | [7]; at 50.0 µM 65.5% | [8]; at 1.2 µM 2% | [8]; at 3.7 µM -17% | [8]; at 11.0 µM -6% | [8]; at 33.0 µM 22% | [9]; [16] -29% | [9]; [17] 6% | [9]; at 50.0 µM 31.9% | [10]; at 1.2 µM 16% | [10]; at 3.7 µM -6% | [10]; [16] -13% | [10]; at 11.0 µM 16% | [10]; at 33.0 µM 45% | [10]; [17] 41% | [10]; at 50.0 µM -8.65% | [11]; at 1.2 µM 4% | [11]; at 3.7 µM 7% | [11]; at 11.0 µM 9% | [11]; at 33.0 µM 16% | [12]; at 1.2 µM 0% | [12]; at 3.7 µM 12% | [12]; at 11.0 µM 16% | [12]; at 33.0 µM 36% | [13]; at 1.2 µM 15% | [13]; at 3.7 µM 11% | [13]; at 11.0 µM 20% | [13]; at 33.0 µM 61% | [14]; [16] -51% | [14]; at 50.0 µM 65% | [15]; at 1.2 µM 9% | [15]; at 3.7 µM 12% | [15]; at 11.0 µM 2% | [15]; at 33.0 µM 40%
active: [1]; at 100.0 µM 96% | [2]; at 100.0 µM 85% | [3]; at 100.0 µM 86% | [4]; at 100.0 µM 97% | [5]; at 50.0 µM 76.2% | [5]; at 100.0 µM 97% | [6]; at 100.0 µM 95% | [8]; at 100.0 µM 95% | [10]; at 100.0 µM 96% | [11]; at 100.0 µM 92% | [12]; at 100.0 µM 95% | [13]; at 100.0 µM 95% | [14]; [17] 71% | [15]; at 100.0 µM 96%
